As a reminder, the inhibition is the relative decrease from the control value, in per cent.

Among the data in PubChem BioAssay AID743060 (The Scripps Research Institute Molecular Screening Center, 2013) are inhibition values, retold here.

This test is described as follows: T. brucei methionyl-tRNA synthetase enzyme inhibition – biochemical, radioactivity, round 1, late-stage follow-up (AID 743060). The settings on record: purified enzyme, radiolabel aminoacylation, scintillation, 2 h; at 10 µM; stronger effect = higher value.
In the case of `Cc1ccc(C(=O)NCCc2nc3ccccc3[nH]2)cc1[N+](=O)[O-]`, the inhibition was determined as 86.4%.

Take `CCc1ccc2[nH]c3nc(SCC(=O)NCc4cccc(OC)c4)nnc3c2c1`: the inhibition amounted to 0.65%.

With `COc1ccccc1NS(=O)(=O)c1cccc(NC(=O)Nc2ccccc2)c1`, the inhibition came out at 95.1%.

For the compound `COc1ccc(CNC(=O)CSc2nnc3c(n2)[nH]c2ccc(F)cc23)cc1`, the inhibition is 89.6%.

For `Cc1ccc(NC(=O)CN(C)C(=O)CCSc2ccc(F)cc2)cc1`, the inhibition came to 67.3%.

Regarding `CCN(CC)C(=O)C(=O)c1cn(CC(=O)Nc2ccccc2OC)c2ccccc12`, the inhibition is -11.4%.

For `CCN(CC)C(=O)C(=O)c1cn(CC(=O)N(CC)c2ccccc2)c2ccccc12`, the inhibition was -7.96%.

With `CN(CC(=O)Nc1ccc(Cl)cc1)C(=O)c1ccc(-n2cncn2)c([N+](=O)[O-])c1`, the inhibition came out at 92.5%.

Consider `COc1ccccc1NC(=O)CSc1nnc2c(n1)[nH]c1ccc(C)cc12`, for which the inhibition amounted to 14.5%.

Take `Cc1cccc2[nH]c(C3CCCN(C(=O)c4cccc5cccnc45)C3)nc12` (configuration not stated): the inhibition is -4.34%.

Consider `O=C(N/C(=C\c1cccnc1)c1nc2ccccc2[nH]1)c1cccc(Br)c1`, for which the inhibition worked out at 71.7%.

Regarding `O=C(NCCc1nc2ccccc2[nH]1)c1ccc(Cl)c(Cl)c1`, the inhibition was 97.5%.

On to `O=C(NCCc1nc2ccccc2[nH]1)c1ccc(Cl)cc1Cl`, for which the inhibition is 94.9%.

Regarding `Cc1cc2cc(C(=O)N3CCCC(c4nc5ccccc5[nH]4)C3)ccc2o1` (configuration not stated), the inhibition stood at 78.2%.

`O=C(CC=NOCc1ccc([N+](=O)[O-])cc1)Nc1ccc(Br)cc1`: the inhibition stood at 84.7%.

`O=C(NCc1nc2ccccc2[nH]1)C1=C[C@@H](C2CC2)C[C@@H](OCc2ccc(CO)cc2)O1`: the inhibition was determined as 93.6%.

As to `CC1Cc2ccccc2N1C(=O)Cn1cc(C(=O)C(=O)N2CCOCC2)c2ccccc21` (configuration not stated), the inhibition was -14.7%.
